Unmarked numbers belong to inactive results.
Test system: Vero E6 infected with SARS-CoV-2
Assay: inhibition of SARS-CoV-2 cytopathic effect; higher = more antiviral protection, active = above 15
Settings: 48 h

Structure (SMILES)	inhibition of SARS-CoV-2 cytopathic effect (1 nM) [%]	inhibition of SARS-CoV-2 cytopathic effect (8.33 nM) [%]	inhibition of SARS-CoV-2 cytopathic effect (100 nM) [%]	inhibition of SARS-CoV-2 cytopathic effect (833.33 nM) [%]	inhibition of SARS-CoV-2 cytopathic effect (10000 nM)
COc1cc2c(cc1OC)-c1cc3ccc(OC)c(OC)c3c[n+]1CC2 [palmatine-chloride]	-2.25	0.72	-0.15	-2.8	2.04%
C[C@H]1CCc2c(cc(Br)c(F)c2Br)N1C=O	-0.42	-1.13	-1.55	-0.53	-1.25%
COc1ccc2cc([C@H](C)C(=O)O)ccc2c1 [naproxen]	3.38	3.96	1.16	-1.2	0.68%
CC(=O)OCC1=C(C(=O)O)N2C(=O)[C@@H](NC(=O)CS/C(=N/C(C)C)NC(C)C)[C@H]2SC1 [cefathiamidine]	-0.52	-0.04	1.14	0.34	0.26%
CC(=O)N1CCC(NC(=O)c2ccc(F)cc2)CC1	-1.4	-1.44	0.95	0.58	0.98%
CCCCCCCCCCCCCCOC(=O)c1cccnc1 [myristyl-nicotinate]	0.94	2.86	0.68	1.76	1.2%
CCCC[C@H](NC(C)=O)C(=O)N[C@H]1CC(=O)NCCCC[C@@H](C(=O)O)NC(=O)[C@H](Cc2c[nH]c3ccccc23)NC(=O)[C@H](CCCNC(=N)N)NC(=O)[C@@H](Cc2ccccc2)NC(=O)[C@H](Cc2c[nH]cn2)NC1=O [bremelanotide]	1.27	-1.82	-0.14	-2.33	0.21%
COc1cc2c(NC3CCN(C4CCCCC4)CC3)nc(N3CCCN(C(C)C)CC3)nc2cc1OCCCN1CCCCC1	-0.42	1.56	0.26	-2.24	15%
COC(=O)Nc1ccc(-c2nc(N3CCOCC3)c3cnn(C4CCN(Cc5cccnc5)CC4)c3n2)cc1	-4.18	-1.95	3.87	-4.82	-2.6%
CCOc1ccc(Cc2cc([C@@H]3O[C@H](SC)[C@@H](O)[C@H](O)[C@H]3O)ccc2Cl)cc1 [sotagliflozin]	-0.94	-2.52	-1.14	-3.56	-3.65%
Cc1cccc(C(=O)NCN2CCN(c3ccccc3C#N)CC2)c1	-2.23	0.9	-0.16	0.2	0.79%
COC[C@H](C)Oc1cc(O[C@@H](C)Cc2ccccc2)cc(C(=O)Nc2ccc(C(=O)O)cn2)c1	-1.62	2.26	1.23	-0.06	0.06%
CCOC(=O)N1c2ccc(C(F)(F)F)cc2[C@@H](N(Cc2cc(C(F)(F)F)cc(C(F)(F)F)c2)C(=O)OC)C[C@H]1CC	0.17	0.5	0.49	1.09	1.77%
CCCCn1c(-c2ccccc2)nc(-c2ccccc2)c1CN(Cc1ccc2c(c1)OCO2)Cc1ccc2c(c1)OCO2	0	1.63	-0.2	0.71	5.96%
NC[C@@H]1O[C@H](O[C@@H]2[C@@H](CO)OC(O[C@@H]3[C@@H](O)[C@H](N)C[C@H](N)[C@H]3OC3O[C@H](CN)[C@@H](O)[C@H](O)[C@H]3N)[C@@H]2O)[C@H](N)[C@@H](O)[C@@H]1O (stereo not given in full)	-1.31	-1.2	0.22	1.17	-0.07%
N=C(N)N [guanidine]	-0.16	0.17	-2.15	-3.58	-6.14%
C=C1C[C@]23C[C@@]1(O)CC[C@H]2[C@@]12C=C[C@H](O)[C@@](C)(C(=O)O1)[C@H]2[C@@H]3C(=O)O	0.13	0.82	1.4	2.17	-0.14%
CC(C)n1c(=O)n(C(=O)N[C@H]2C[C@H]3CC[C@@H](C2)N3C)c2ccccc21	3	1.63	-0.05	-0.36	-2.53%
N=C(N)Nc1ccc(C(=O)Oc2ccc3cc(C(=N)N)ccc3c2)cc1 [nafamostat]	1.66	4.06	4.33	3.65	4.81%
COc1ccc(C2CC(c3ccccc3)=NN2c2ccc(S(N)(=O)=O)cc2)cc1 (stereo not given)	0.58	2.1	1.18	-2.57	0.95%

Structure (SMILES)	inhibition of SARS-CoV-2 cytopathic effect (1 nM) [%]	inhibition of SARS-CoV-2 cytopathic effect (8.33 nM) [%]	inhibition of SARS-CoV-2 cytopathic effect (100 nM) [%]	inhibition of SARS-CoV-2 cytopathic effect (833.33 nM) [%]	inhibition of SARS-CoV-2 cytopathic effect (10000 nM)
CC[C@]12CCCN3CCc4c(n(c5ccccc45)C(=O)C1)[C@@H]32 [vinburnine]	-4.83	-3.72	-1.1	0.35	-0.52%
NCCCCCC(O)(P(=O)(O)O)P(=O)(O)O [neridronic-acid]	0.84	-0.27	-2.11	2.29	3.47%
CCOc1nc2cccc(C(=O)OCc3oc(=O)oc3C)c2n1Cc1ccc(-c2ccccc2-c2noc(=O)[nH]2)cc1 [azilsartan-medoxomil]	0.24	1.14	2.01	1.93	-0.28%
COC(=O)C1=CCCN(C)C1 [arecoline]	1.27	1.95	-1.54	-1.35	1.15%
CN(C)C[C@H](O)Cn1c2ccc(Br)cc2c2cc(Br)ccc21 (racemic) [wiskostatin]	-2.04	-1.61	0.88	-1.26	57.3% (active)
NC1CCN(c2nc3c(cc2F)c(=O)c(C(=O)O)cn3-c2ccc(F)cc2F)C1 (stereo not given) [tosufloxacin]	-2.93	0.34	-3.49	-3.32	-0.08%
Nc1nc(F)nc2c1ncn2[C@@H]1O[C@H](CO)[C@@H](O)[C@@H]1O [fludarabine]	-1.26	-3.11	-2.43	1.66	-0.43%
CCN(CC)C(=S)S [ditiocarb-sodium-trihydrate]	0.85	-0.21	0.86	-0.23	23.6% (active)
COc1ccc(C(CN(C)C)C2(O)CCCCC2)cc1 (stereo not given) [venlafaxine]	0.56	0.96	1.86	-0.35	-0.29%
O[C@H]([C@H](O)[C@@H]1CO1)[C@H]1CO1 [dianhydrogalactitol]	-0.61	-1.52	-3.41	0.41	2.5%
CCN(CC)CCCCN1c2ccccc2Oc2ccc(Cl)cc21	0.59	-2.15	-2.29	-3.45	40.9% (active)
O=[N+]([O-])c1c(Nc2cc(F)cc(Cl)c2)ccc2nonc12	1.7	2.32	1.45	-0.1	2.66%
Cc1ccc(-c2ccc(F)cc2COc2ccc(CCC(=O)O)cc2)cc1	-2.64	0.79	-1.34	0.38	-1.53%
O=C(O)CCC(=O)C(=O)O [2-oxoglutaric-acid]	-3.15	-0.14	1.87	0.16	-2.21%
CC(=O)OC/C=C(C)/C=C/C=C(C)/C=C/C1=C(C)CCCC1(C)C [retinyl-acetate]	-1.78	0.37	-0.15	1.34	0.15%
CCN(CC)CCOc1ccccc1C(=O)CCc1ccccc1 [etafenone]	1.2	0.17	-0.61	0.23	-3.07%
NS(=O)(=O)c1cc(Cl)c(Cl)c(S(N)(=O)=O)c1 [diclofenamide]	-2.99	-2.1	-3.44	0.21	-2.7%
CC12CCC(C(Br)C1=O)C2(C)C (stereo not given) [3-bromocamphor]	-1.02	0.99	-0.16	1.85	0.04%
CC[C@H](CO)Nc1nc(NCc2ccccc2)c2ncn(C(C)C)c2n1 [roscovitine]	1.02	2.46	-0.4	-1.46	-0.57%

— the supplement of paper PMC13380429
